EBI2 block = EBI2 (human) antagonism; EBI2 beta-arrestin recruitment, luminescence, 7a,25-OHC stimulated; AID 651636; 0.81% of 360,000 active; inhibition, % at 5 µM; P32249; in the data active means inhibition above about 38%;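 further: enzyme fragment complementation signal reports receptor beta-arrestin coupling in cells; 0% = agonist plus DMSO wells and 100% = wells without agonist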
Target sequence (P32249 whole entry, looked up, the tested form may be a part): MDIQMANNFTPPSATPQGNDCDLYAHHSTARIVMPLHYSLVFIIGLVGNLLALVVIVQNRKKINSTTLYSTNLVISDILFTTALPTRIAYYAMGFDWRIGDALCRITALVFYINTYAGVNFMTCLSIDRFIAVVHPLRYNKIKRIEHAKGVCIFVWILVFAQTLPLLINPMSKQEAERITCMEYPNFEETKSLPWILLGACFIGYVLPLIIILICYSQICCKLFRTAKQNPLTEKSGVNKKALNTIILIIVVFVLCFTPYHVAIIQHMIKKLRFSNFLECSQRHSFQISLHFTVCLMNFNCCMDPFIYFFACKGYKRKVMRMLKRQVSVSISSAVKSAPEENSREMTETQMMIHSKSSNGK
tim10-1 inh = inhibits growth of tim10-1 mutant yeast | S. cerevisiae tim10-1 ts strain growth, BacTiter-Glo, 24 h | 2.2% of 330,000 active | inhibition, % at 20 µM;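 active means inhibition of at least 40%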;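 further: mutant grown at 25 °C; 0% = DMSO wells with yeast and 100% = wells holding no yeast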
TIM10 inh = TIM10 yeast growth inhibition. S. cerevisiae TIM10 strain growth, BacTiter-Glo luminescence, 24 h. inhibition, % at 10 µM. 1.4% of 330,000 active;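 active means inhibition of 40% or more at the single tested concentration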;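 further: wild-type TIM10 isogenic control strain grown at permissive 25 °C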
tim23-1 inh = inhibits growth of tim23-1 mutant yeast. S. cerevisiae tim23-1 growth, BacTiter-Glo luminescence, 24 h. inhibition, % at 20 µM. 1.3% of 330,000 active;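 active means growth inhibition of the mutant yeast at or above 50%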;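 further: temperature-sensitive mutant grown at 25 °C; plate controls were DMSO-treated mutant yeast for no effect and medium wells lacking yeast for full effect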
SKKanGAS inh = inhibitors of SKKanGAS S. pyogenes growth in kanamycin (SK-promoter or general growth effect); AID 1662; inhibition, % at 7.5 µM; BacTiter-Glo, 6 h; 1.3% of 300,000 active;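 active means mean replicate score, as percent of positive control median, at least 50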;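 further: strain carries kanamycin resistance gene driven by streptokinase promoter and grows in 40 µg/ml kanamycin; loss of luminescence reflects streptokinase promoter inhibition or plain growth inhibition; 0% = median of DMSO wells and 100% = positive control at its reference dose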
PfHsp90 yeast 2 = growth inhibition of yeast expressing Plasmodium Hsp90 | S. cerevisiae expressing PfHsp90, BacTiter-Glo ATP, 48 h; yeast lacking PDR1 and PDR3 efflux regulators | inhibition, % at 9.4 µM | 0.32% of 310,000 active;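 active means every replicate shows inhibition above about 80%, whatever the replicate mean, limit read from the data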;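 further: 0% = DMSO neutral controls and 100% = 20 µM radicicol positive controls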
tim10 confirm = confirmation of TIM10 yeast growth inhibitors; shares compounds with TIM10 inh; S. cerevisiae tim10 strain growth, BacTiter-Glo luminescence, 24 h; inhibition, % at 10 µM; 63% of 4,600 active;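 active means inhibition of yeast growth at or above a set limit in either of two replicates at 10 µM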;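 further: this counterscreen used the strain with wild-type TIM10; 0% = yeast with DMSO and 100% = medium wells lacking yeast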
Numbers without * were called inactive; · = not tested or not shown. Sampled rows, rich in hits. Any-hit rate of the full collection: about 4.7%.

SMILES	EBI2 block	tim10-1 inh	TIM10 inh	tim23-1 inh	SKKanGAS inh	PfHsp90 yeast 2	tim10 confirm
O=C(c1ccc([N+](=O)[O-])s1)N1CCc2ccccc2C1	-6.9	33.9	45.2*	40.4	-20.1	0.1	22.4
CCOC(=O)c1c(NC(=O)COC(=O)c2ccc(Cl)nc2)sc(C)c1C	-5.1	·	·	·	·	·	·
COc1ccc(CN2CCN(c3ncnc4scc(-c5ccc(F)cc5)c34)CC2)cc1	7.8	34.5	42.0*	47.5	-5.9	-3.6	45.5*
O=c1oc2c(CN3CCOCC3)c(O)c(Cl)cc2c2c1CCCC2	9.7	0.6	-3.9	2.1	15.6	-4.8	·
O=C(COC(=O)CN1C(=O)C(=O)c2ccccc21)OCN1C(=O)c2ccccc2C1=O	3.3	9.4	47.5*	6.9	2.7	-8.9	0.6
CCNc1ccc(Br)cc(C(=O)/C=C/c2ccccc2Cl)c1=O	0.0	39.3	45.5*	26.8	-2.2	·	17.0
Cc1cc(-n2cnc(-c3cn[nH]c3C)n2)no1	-0.2	-27.7	-16.4	9.8	-2.1	-4.3	·
Cc1ccc(C(C)n2cc(C(=O)NCc3ccncc3)nn2)cc1 (configuration not stated)	-2.9	-3.5	-8.6	-1.0	-4.2	-1.8	·
CCOC(=O)N1CCN(C(=O)c2cn(CC)c3ccc(S(=O)(=O)N4CCC(C)CC4)cc3c2=O)CC1	-9.0	1.9	3.0	11.1	0.4	3.6	·
N#C/C(=N\Nc1cc(Cl)cc(Cl)c1)c1nnc2n1CCCCC2	20.7	35.0	41.2*	13.2	-1.7	·	27.7
COc1ccc(/C=N/NC(=S)NCC2CCCO2)cc1 (configuration not stated)	21.2	31.0	44.4*	33.0	-2.1	5.5	20.5
O=C(c1ccc(N2CCOCC2)cc1[N+](=O)[O-])N1CCOCC1	5.8	-6.1	7.1	2.9	-3.2	19.8	·
CC(C)C(=O)N1CCC2(CC1)Oc1ccc(F)cc1C(=O)C21CC(c2cccnc2)=NO1 (configuration not stated)	·	3.3	-12.0	-8.7	4.0	·	·
CNc1nc2ccccc2n1/N=C/c1cccc(OC)c1OC	-6.8	29.7	47.7*	49.9	-10.9	·	29.1
Cc1nn(Cc2ccc(F)cc2)c2sc(C(=O)Nc3ccccc3N3CCOCC3)cc12	16.8	17.7	14.4	5.6	9.6	5.2	·
C[C@@H]1CCC[C@@]2(O[C@@H](CCO)C[C@@H](O)[C@@H]2O)O1	-12.9	-21.0	-10.2	3.7	8.1	·	·
Cc1cc(C)c(NC(=S)NCCCSC2CCCCC2)c(C)c1	-5.1	34.5	42.3*	18.2	9.5	-8.3	26.6
Cc1ccc(-c2c(C#N)c(N)nc3c2CCCC3)o1	5.6	8.6	12.8	12.8	-4.4	-6.4	·
COc1ccc([N+](=O)[O-])cc1NC(=O)C1CCCCC1C(=O)O (configuration not stated)	-6.4	12.9	3.9	7.3	-2.3	-28.9	·
O=c1[nH]c2ccc(Cl)cc2c(-c2ccccc2)c1N1CCOCC1	13.8	19.4	9.2	9.6	-8.2	3.9	·
Cc1ccc2nc(N(CCCN(C)C)C(=O)c3ccc(S(=O)(=O)N4CCc5ccccc5C4)cc3)sc2c1	7.7	38.0	44.9*	36.3	14.0	5.4	28.9
O=C(c1ccc([N+](=O)[O-])s1)N1CCN(c2ccc(C(F)(F)F)cn2)CC1	-0.3	9.6	42.3*	32.3	4.3	10.0	26.9
Cc1ccc(C(=O)C(C(=O)/C=C/c2ccccc2)=C2SCCCS2)cc1	16.6	36.7	51.7*	31.6	-2.2	18.6	-16.1
CCn1nc(C)c(/C=N/NC(=S)Nc2ccc(Cl)cc2Cl)c1C	7.7	39.0	42.3*	37.2	5.9	-12.7	-9.8
COc1ccc(NC(=O)c2ccc(NC(=O)c3nc4nc(C)cc(C)n4n3)cc2)cc1	9.1	1.8	42.5*	3.1	·	12.8	25.7
SMILES	EBI2 block	tim10-1 inh	TIM10 inh	tim23-1 inh	SKKanGAS inh	PfHsp90 yeast 2	tim10 confirm
O=C(Oc1cc2oc(=O)c3c(c2cc1Cl)CCCC3)c1ccco1	-4.1	36.7	50.7*	13.0	0.2	-6.1	32.2*
CC(=O)Nc1cccc(-c2ccnc3c2CC(C)(C(=O)NCc2ccc(F)c(F)c2)O3)c1 (configuration not stated)	8.4	·	·	·	·	·	·
N#C/C(=C\c1cccnc1)c1nc2ccccc2[nH]1	-12.5	18.5	75.2*	13.5	-3.0	·	-1.9
Cc1ccc(C=NNc2nc3c([nH]2)c(=O)n(C)c(=O)n3C)cc1	-6.3	·	·	·	·	15.8	·
COc1ccc(NS(=O)(=O)c2ccc3oc(=O)c4[nH]c(=O)c(=O)n(C)c4c3c2)cc1	-1.4	-1.0	11.9	13.1	3.0	-4.6	·
COc1ccc(OCC(=O)Nc2nc3c(s2)CCCC3)cc1	5.3	1.0	-2.2	9.3	5.0	13.0	·
COc1ccc(Sc2cc(C(F)(F)F)nc(-c3ccccn3)n2)cc1	-2.6	36.6	44.9*	33.8	20.5	-12.4	31.2*
C/C(=N\OCc1ccc(C#N)cc1)c1ccccc1	-5.0	1.3	-13.7	12.3	0.0	0.6	·
Cc1[nH]c2ccccc2c1C(=O)/C=C\c1ccccc1Cl	19.3	30.1	42.7*	47.4	-10.4	8.7	11.8
CNc1nc(-c2cccs2)cc(C(F)(F)F)c1C#N	-0.6	-7.5	5.6	8.4	-1.8	8.4	·
Cc1cccc(NC(=S)N/N=C/c2cccn2Cc2ccc(F)cc2)c1	17.9	34.7	52.6*	19.5	11.1	9.9	49.1*
C=C(C)CN(CC)C(=O)CSc1ccc(S(=O)(=O)N2CCN(Cc3ccccc3)CC2)cn1	-3.9	13.2	9.9	29.8	·	-43.4	·
Cc1nnc(NC(=O)c2cccc(F)c2)s1	-3.6	2.0	6.2	5.6	3.4	7.9	·
O=c1[nH]c(C2CCN(S(=O)(=O)Cc3ccccc3)CC2)nc2c1nnn2Cc1ccccc1	-11.4	19.7	-5.5	15.1	4.6	-24.5	·
O=C(CCC1CCCCC1)Nc1ccc(C(=O)c2ccncc2)cc1	17.6	34.5	43.0*	43.0	-2.7	-6.5	39.2*
CCOC(=O)c1c(C)[nH]c(C(=O)COC(=O)CNS(=O)(=O)c2ccc(C)cc2)c1C	-0.9	3.8	71.1*	8.5	·	-21.9	7.3
CC(NCC(O)COc1ccc(Br)cc1)c1ccccc1 (configuration not stated)	43.4	11.2	6.9	5.8	-4.0	-12.7	·
CCOc1ccc(NC(=O)c2cc3ccccc3cc2O)cc1	6.3	-33.7	-0.7	-14.6	14.4	-6.1	·
COc1ccc(C2NC(c3ccc(OC)c(OC)c3OC)C(C)C(=O)C2C)c(OC)c1OC (configuration not stated)	-2.7	9.0	17.0	13.1	1.3	-13.4	·
